Results as given in the supplement of paper PMC11219838.
Values without a mark were called inactive.

What follows are compounds tested on Caenorhabditis elegans dauer (daf-2(e1370)) (assay: proportion of mobile C. elegans dauer larvae relative to DMSO control (fraction of DMSO control); higher = more viable, less nematicidal, active = 0.63 or less; extreme values may be limits of the assay). Conditions: 60 µM; 5 days; temperature: 20 °C.
Summary of the method: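 Synchronized C. elegans larvae were kept for 48 h at 25 °C on MYOB plates seeded with E. coli OP50 to induce dauer formation, and roughly 20 dauers were transferred into each well of a 96-well plate containing liquid NGM. Compound was pinned in to a final concentration of 60 µM with 0.6% v/v DMSO, and the sealed plates were shaken at 200 rpm for 5 days at 20 °C. The fraction of mobile worms was scored under a dissection microscope against DMSO-only wells and averaged across two biological replicates.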
For Brc1ccc(OCc2nc(-c3cccnc3)no2)cc1, the “proportion of mobile C. elegans dauer larvae” value was 1. CCn1c(SCc2ccc(OC)cc2)nnc1-c1ccco1 was tested, and the “proportion of mobile C. elegans dauer larvae” value was 1. For Ic1ccc(-c2nc(-c3cccnc3)no2)cc1, the “proportion of mobile C. elegans dauer larvae” value was 1. CCCCC(=O)Nc1ccccc1-c1nc(-c2ccccn2)no1 was tested, and the “proportion of mobile C. elegans dauer larvae” value was 1. For CC(Oc1ccccc1)c1nc(-c2cccnc2)no1 (stereo unspecified), the “proportion of mobile C. elegans dauer larvae” value was 1. In the case of Cc1ccccc1CSc1nnc(-c2ccncc2)o1, the “proportion of mobile C. elegans dauer larvae” value is reported as 1. For Cc1cc(C)c(NC(=O)CSc2nnc(-c3ccc(Br)cc3)o2)c(C)c1, the “proportion of mobile C. elegans dauer larvae” value was 1. With FC(F)(F)c1cccc(-c2noc(-c3ccccc3Cl)n2)c1 the “proportion of mobile C. elegans dauer larvae” value was 1. In the case of O=C(CSc1nnc(-c2cc3ccccc3o2)o1)NC1CC1, the “proportion of mobile C. elegans dauer larvae” value is reported as 1. For Cc1ccc(CSc2nnc(-c3ccco3)o2)c(C)c1, the “proportion of mobile C. elegans dauer larvae” value was 1. With Clc1ccc(-c2noc(COc3ccccc3Cl)n2)cc1 the “proportion of mobile C. elegans dauer larvae” value was 1. In the case of CCCOc1ccc(-c2nc(-c3ccncc3)no2)cc1, the “proportion of mobile C. elegans dauer larvae” value is reported as 0.5 (active). With CC(C)(C)NC(=O)CSc1nnc(-c2ccc(C(C)(C)C)cc2)o1 the “proportion of mobile C. elegans dauer larvae” value was 1. In the case of Brc1cccc(-c2nc(-c3ccccc3)no2)c1, the “proportion of mobile C. elegans dauer larvae” value is reported as 1. FC(F)(F)c1ccc(-c2noc(-c3ccccc3Cl)n2)cc1 was tested, and the “proportion of mobile C. elegans dauer larvae” value was 1. With COc1ccccc1NC(=O)CSc1nnc(-c2ccc(Cl)cc2)o1 the “proportion of mobile C. elegans dauer larvae” value was 1. In the case of O=C(CSc1nnc(-c2cccnc2)o1)c1ccc2ccccc2c1, the “proportion of mobile C. elegans dauer larvae” value is reported as 1. With CCn1c(SCc2nc(-c3cccs3)no2)nnc1-c1ccco1 the “proportion of mobile C. elegans dauer larvae” value was 1. In the case of Clc1ccc(-c2nc(-c3cccnc3)no2)c(Cl)c1, the “proportion of mobile C. elegans dauer larvae” value is reported as 0.625 (active). COc1ccccc1-c1noc(-c2ccc(C(C)(C)C)cc2)n1 was tested, and the “proportion of mobile C. elegans dauer larvae” value was 1. In the case of COc1ccc(-c2nnc(SCC(=O)c3ccc(C)o3)o2)cc1, the “proportion of mobile C. elegans dauer larvae” value is reported as 1. In the case of Cc1ccc(-c2noc(CSc3nc4ccccc4[nH]3)n2)cc1, the “proportion of mobile C. elegans dauer larvae” value is reported as 1. Clc1ccc(-c2noc(COc3ccc4c(c3)OCO4)n2)cc1 was tested, and the “proportion of mobile C. elegans dauer larvae” value was 1. With COc1ccc(-c2noc(-c3ccccc3Br)n2)cc1 the “proportion of mobile C. elegans dauer larvae” value was 1. For COc1nc(-c2ccc(C)cc2)ccc1-c1noc(C)n1, the “proportion of mobile C. elegans dauer larvae” value was 1. With CCc1ccc(OCc2nc(-c3ccc(Cl)cc3)no2)cc1 the “proportion of mobile C. elegans dauer larvae” value was 1. In the case of Cc1cccc(OC(C)c2nc(-c3cccnc3)no2)c1 (stereo unspecified), the “proportion of mobile C. elegans dauer larvae” value is reported as 1. For Clc1ccc(OCc2nc(-c3ccncc3)no2)cc1, the “proportion of mobile C. elegans dauer larvae” value was 0.645. Cc1nnc(CSc2nnc(-c3ccc(Cl)cc3)o2)o1 was tested, and the “proportion of mobile C. elegans dauer larvae” value was 1. O=C(CSc1nnc(-c2ccccc2)o1)Nc1ccc(Br)cc1F was tested, and the “proportion of mobile C. elegans dauer larvae” value was 1. CCCc1ccc(-c2nc(-c3ccc(F)cc3)no2)cc1 was tested, and the “proportion of mobile C. elegans dauer larvae” value was 0.714. With CCOc1ccc(-c2nc(-c3ccc(Cl)cc3)no2)cc1 the “proportion of mobile C. elegans dauer larvae” value was 1. With Cc1cc(OCc2nc(-c3ccccc3)no2)ccc1Cl the “proportion of mobile C. elegans dauer larvae” value was 1. In the case of COc1ccc(CC(=O)Nc2ccc(-c3noc(COc4cccc(C)c4C)n3)cc2)cc1, the “proportion of mobile C. elegans dauer larvae” value is reported as 1. With Cn1cc(C(=O)CSc2nnc(-c3cccc(Cl)c3)o2)c2ccccc21 the “proportion of mobile C. elegans dauer larvae” value was 1. In the case of Brc1ccc(-c2noc(-c3ccco3)n2)o1, the “proportion of mobile C. elegans dauer larvae” value is reported as 0.391 (active). CCOc1ccccc1-c1nc(-c2ccc(NC(=O)Cc3ccccc3OC)cc2)no1 was tested, and the “proportion of mobile C. elegans dauer larvae” value was 1. With COc1ccc(-c2noc(COc3ccc4c(c3)CCCC4)n2)cc1 the “proportion of mobile C. elegans dauer larvae” value was 1.

What follows are compounds tested on Ditylenchus dipsaci (assay: proportion of mobile D. dipsaci (mixed stage) relative to DMSO control (fraction of DMSO control); higher = more viable, less nematicidal, active = 0.86 or less; extreme values may be limits of the assay). Conditions: 60 µM; 5 days; temperature: 20 °C.
Summary of the method: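 D. dipsaci were grown on pea plants in Gamborg B-5 agar and extracted through a filter funnel into water, and about 20 worms were added per 96-well well in distilled water. Compound was pinned to 60 µM final (0.6% v/v DMSO), and sealed plates were shaken at 200 rpm for 5 days at 20 °C. After 2 µL 1 M NaOH was added, mobile worms were scored microscopically. Mobility was expressed relative to DMSO controls and averaged over two biological replicates.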
With Brc1ccc(OCc2nc(-c3cccnc3)no2)cc1 the “proportion of mobile D. dipsaci” value was 1. With CCn1c(SCc2ccc(OC)cc2)nnc1-c1ccco1 the “proportion of mobile D. dipsaci” value was 1. With Ic1ccc(-c2nc(-c3cccnc3)no2)cc1 the “proportion of mobile D. dipsaci” value was 1. CCCCC(=O)Nc1ccccc1-c1nc(-c2ccccn2)no1 was tested, and the “proportion of mobile D. dipsaci” value was 1. With CC(Oc1ccccc1)c1nc(-c2cccnc2)no1 (stereo unspecified) the “proportion of mobile D. dipsaci” value was 1. With Cc1ccccc1CSc1nnc(-c2ccncc2)o1 the “proportion of mobile D. dipsaci” value was 1. In the case of Cc1cc(C)c(NC(=O)CSc2nnc(-c3ccc(Br)cc3)o2)c(C)c1, the “proportion of mobile D. dipsaci” value is reported as 1. With FC(F)(F)c1cccc(-c2noc(-c3ccccc3Cl)n2)c1 the “proportion of mobile D. dipsaci” value was 1. In the case of O=C(CSc1nnc(-c2cc3ccccc3o2)o1)NC1CC1, the “proportion of mobile D. dipsaci” value is reported as 1. In the case of Cc1ccc(CSc2nnc(-c3ccco3)o2)c(C)c1, the “proportion of mobile D. dipsaci” value is reported as 1. For Clc1ccc(-c2noc(COc3ccccc3Cl)n2)cc1, the “proportion of mobile D. dipsaci” value was 1. CCCOc1ccc(-c2nc(-c3ccncc3)no2)cc1 was tested, and the “proportion of mobile D. dipsaci” value was 1. CC(C)(C)NC(=O)CSc1nnc(-c2ccc(C(C)(C)C)cc2)o1 was tested, and the “proportion of mobile D. dipsaci” value was 1. Brc1cccc(-c2nc(-c3ccccc3)no2)c1 was tested, and the “proportion of mobile D. dipsaci” value was 1. For FC(F)(F)c1ccc(-c2noc(-c3ccccc3Cl)n2)cc1, the “proportion of mobile D. dipsaci” value was 1. With COc1ccccc1NC(=O)CSc1nnc(-c2ccc(Cl)cc2)o1 the “proportion of mobile D. dipsaci” value was 1. With O=C(CSc1nnc(-c2cccnc2)o1)c1ccc2ccccc2c1 the “proportion of mobile D. dipsaci” value was 1. CCn1c(SCc2nc(-c3cccs3)no2)nnc1-c1ccco1 was tested, and the “proportion of mobile D. dipsaci” value was 1. Clc1ccc(-c2nc(-c3cccnc3)no2)c(Cl)c1 was tested, and the “proportion of mobile D. dipsaci” value was 1. For COc1ccccc1-c1noc(-c2ccc(C(C)(C)C)cc2)n1, the “proportion of mobile D. dipsaci” value was 1. In the case of COc1ccc(-c2nnc(SCC(=O)c3ccc(C)o3)o2)cc1, the “proportion of mobile D. dipsaci” value is reported as 1. With Cc1ccc(-c2noc(CSc3nc4ccccc4[nH]3)n2)cc1 the “proportion of mobile D. dipsaci” value was 1. For Clc1ccc(-c2noc(COc3ccc4c(c3)OCO4)n2)cc1, the “proportion of mobile D. dipsaci” value was 1. With COc1ccc(-c2noc(-c3ccccc3Br)n2)cc1 the “proportion of mobile D. dipsaci” value was 1. For COc1nc(-c2ccc(C)cc2)ccc1-c1noc(C)n1, the “proportion of mobile D. dipsaci” value was 1. CCc1ccc(OCc2nc(-c3ccc(Cl)cc3)no2)cc1 was tested, and the “proportion of mobile D. dipsaci” value was 1. In the case of Cc1cccc(OC(C)c2nc(-c3cccnc3)no2)c1 (stereo unspecified), the “proportion of mobile D. dipsaci” value is reported as 1. With Clc1ccc(OCc2nc(-c3ccncc3)no2)cc1 the “proportion of mobile D. dipsaci” value was 1. In the case of Cc1nnc(CSc2nnc(-c3ccc(Cl)cc3)o2)o1, the “proportion of mobile D. dipsaci” value is reported as 1. For O=C(CSc1nnc(-c2ccccc2)o1)Nc1ccc(Br)cc1F, the “proportion of mobile D. dipsaci” value was 1. CCCc1ccc(-c2nc(-c3ccc(F)cc3)no2)cc1 was tested, and the “proportion of mobile D. dipsaci” value was 1. CCOc1ccc(-c2nc(-c3ccc(Cl)cc3)no2)cc1 was tested, and the “proportion of mobile D. dipsaci” value was 1. With Cc1cc(OCc2nc(-c3ccccc3)no2)ccc1Cl the “proportion of mobile D. dipsaci” value was 1. In the case of COc1ccc(CC(=O)Nc2ccc(-c3noc(COc4cccc(C)c4C)n3)cc2)cc1, the “proportion of mobile D. dipsaci” value is reported as 1. Cn1cc(C(=O)CSc2nnc(-c3cccc(Cl)c3)o2)c2ccccc21 was tested, and the “proportion of mobile D. dipsaci” value was 1. Brc1ccc(-c2noc(-c3ccco3)n2)o1 was tested, and the “proportion of mobile D. dipsaci” value was 1. In the case of CCOc1ccccc1-c1nc(-c2ccc(NC(=O)Cc3ccccc3OC)cc2)no1, the “proportion of mobile D. dipsaci” value is reported as 1. For COc1ccc(-c2noc(COc3ccc4c(c3)CCCC4)n2)cc1, the “proportion of mobile D. dipsaci” value was 1.
